A selection: hits, their analogues and other compounds. The true share with any hit is near 3.4%.
MITF primary: inhibitors of human MITF; O75030; AlphaScreen MITF homodimerization, bead proximity signal; inhibition, % at 2.6 µM; 650,000 compounds, 0.91% hits; AID 1259374; in the data active = inhibition above about 50%;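 note: 0% = vehicle wells with protein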
TEAD-YAP inh: TEAD-YAP interaction inhibition; HEK-TIYL cells, TEAD-Gal4/YAP UAS-luciferase luminescence; inhibition, % at 9.12 µM; 640,000 compounds, 1.4% hits; in the data active = inhibition above about 32%;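 note: 0% = median of test compound wells and 100% = reference inhibitor wells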
GPR151 activ: activates the human receptor GPR151 | activation, % at 11.2 µM | 650,000 compounds, 1% hits | PathHunter beta-arrestin GPR151 cells, luminescence | Q8TDV0; in the data active = activation above about 4.9%;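 note: 0% = median of compound wells and 100% = cells with positive control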
FBW7 act: human FBW7 E3 ligase activation, primary screen; Q969H0; normalized activity (activation), % at 26.1 µM; 650,000 compounds, 0.13% hits; AlphaScreen FBW7–phospho-cyclin E peptide binding, activator screen; in the data active = normalized activity above about 1.9%;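 note: purified mutant Fbw7 with reduced substrate affinity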
Target sequence (Q969H0 whole entry, looked up): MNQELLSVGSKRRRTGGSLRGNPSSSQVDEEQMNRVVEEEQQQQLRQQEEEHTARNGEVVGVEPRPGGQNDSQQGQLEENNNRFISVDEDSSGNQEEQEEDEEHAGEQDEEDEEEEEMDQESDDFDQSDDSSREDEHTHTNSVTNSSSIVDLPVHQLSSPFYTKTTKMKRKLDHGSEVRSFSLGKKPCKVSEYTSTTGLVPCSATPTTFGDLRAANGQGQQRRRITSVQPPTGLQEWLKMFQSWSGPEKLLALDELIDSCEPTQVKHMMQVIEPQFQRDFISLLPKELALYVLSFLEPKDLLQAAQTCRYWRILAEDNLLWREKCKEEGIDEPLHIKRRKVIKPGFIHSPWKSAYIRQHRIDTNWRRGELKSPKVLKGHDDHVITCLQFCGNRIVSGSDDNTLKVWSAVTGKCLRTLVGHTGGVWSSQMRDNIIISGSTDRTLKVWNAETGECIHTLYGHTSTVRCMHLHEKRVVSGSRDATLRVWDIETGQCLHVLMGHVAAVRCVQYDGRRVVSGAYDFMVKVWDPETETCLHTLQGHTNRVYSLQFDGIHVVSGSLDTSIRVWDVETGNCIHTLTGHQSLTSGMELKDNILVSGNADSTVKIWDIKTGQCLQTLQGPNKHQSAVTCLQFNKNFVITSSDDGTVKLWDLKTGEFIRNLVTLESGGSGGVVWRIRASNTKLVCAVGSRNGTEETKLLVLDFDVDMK
MITF confirm: confirmation of human MITF inhibitors. AID 1259372. shares compounds with MITF primary. 4,700 compounds, 16% hits. inhibition, % at 2.6 µM. AlphaScreen MITF homodimerization, biotin/His-MITF beads;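 active = inhibition above a cutoff derived from the DMSO control wells, cut at about 28% in these data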;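 note: 0% = MITF dimer wells with DMSO only; inhibitors lower the bead chemiluminescence by keeping MITF from dimerizing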
AlphaScreen DR: AlphaScreen optical interference, dose response counter-screen | shares compounds with MITF primary | AlphaScreen optical interference counterscreen, cell-free | IC50, µM | 480 compounds, 6% hits | AID 1259373; call rule not given here
AlphaScreen intf2: AlphaScreen optical interference, counter-screen; inhibition, % at 2.6 µM; 4,700 compounds, 7.6% hits; shares compounds with MITF primary; LysRS AlphaScreen counterscreen, signal interference, triplicate;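 active = inhibition above a cutoff derived from the DMSO control wells, cut at about 30% in these data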
The depositor's hits bear a star; / = no result shown; ! = not active in a repeat.

SMILES	MITF primary	TEAD-YAP inh	GPR151 activ	FBW7 act	MITF confirm	AlphaScreen intf2	others
Oc1ccc(CN2CCOCC2)c2cccnc12	90.8*	67.1*	-0.4	-0.4	99.0*	99.2*
COc1ccc(CNC(=O)N2CCC(c3nnc(C4CC4)o3)CC2)cc1	6.5	1.5	-0.6	0.9	/	/
O=C1N[C@@H](Cc2c[nH]c3ccccc23)C(=O)N2CCN(C(=O)NC3CCCCC3)C[C@H]12	76.4*	11.9	-2.0	-0.3	71.9*	-9.1	AlphaScreen DR=>6.48
COc1ccc([N+](=O)[O-])cc1NC(=O)c1ccc(F)cc1	57.4*	-1.5	2.7	-0.1	-11.7	-10.8
Cn1cccc1CN1CCN(Cc2ccc(F)cc2)CC1	65.2*	4.2	-1.2	-0.2	3.6	6.9
N#C/C(=C\c1ccc(OC(=O)c2ccccn2)cc1)C(N)=O	53.0*	10.3	-1.0	0.0	30.9*	55.7*
COc1ccc(S(=O)(=O)N2CCN(Cc3ccccc3C(F)(F)F)CC2)cc1	-5.1	2.9	-1.5	-0.3	/	/
CC(C)C(=O)Nc1ccc(S(=O)(=O)NCC2(c3cccs3)CCOCC2)cc1	12.6	4.0	-1.3	0.1	/	/
c1ccc(Oc2cccc(OCCCCN3CCOCC3)c2)cc1	29.1	-3.8	-0.9	-0.3	/	/
O=C(NCc1cccnc1)C(=O)NCc1cccnc1	72.3*	6.3	3.3	0.0	5.2	13.4
COc1cccc(NS(=O)(=O)c2ccccc2)c1	-11.1	0.5	-0.2	-0.1	/	/
NNC(=O)c1cc(-c2ccccc2)n(-c2ccccc2)n1	-16.8	-0.7	-0.8	-0.1	/	/
O=C1/C(=C/c2ccc(-c3cc(Cl)ccc3Cl)o2)C=C(c2ccccc2)N1c1ccc(-c2ccccc2)cc1	7.4	3.2	-0.9	0.2	/	/
COc1cc(CN2CCN(Cc3ccccc3F)CC2)cc(OC)c1O	1.4	6.2	-1.3	0.0	/	/
Cc1c(NC(=O)CSc2ccccc2)c(=O)n(-c2ccccc2)n1C	-29.1	7.6	2.2	0.0	/	/
COc1ccc(CN2CCN(Cc3ccccc3C(F)(F)F)CC2)c(OC)c1OC	58.7*	2.7	-0.6	-0.1	5.4	15.6
CC(=O)Nc1cccc(NC(=O)C(C)(C)Oc2ccc(Cl)cc2)c1	14.0	-4.7	1.0	0.1	/	/
Cc1cc2nc(C3CCN(Cc4nnnn4Cc4cccs4)CC3)[nH]c2cc1C	55.2*	-3.0	1.4	-0.2	3.7	13.6
CCCCS(=O)(=O)N1CCN(CC(=O)c2cccs2)CC1	60.6*	2.5	0.0	-0.3	5.3	20.2
Oc1c(C(Nc2ccccn2)c2cccc(F)c2)ccc2cccnc12 (centres undefined)	0.2	21.0	0.5	-0.3	/	/
O=C(N/N=C/c1cc(Br)cc([N+](=O)[O-])c1O)c1cccc2ccccc12	6.7	0.4	0.4	0.7	/	/
Brc1ccc(-c2nnc3sc(CN4CCOCC4)cn23)cc1	13.2	1.6	0.0	0.1	/	/
CCCCC[C@H](O)/C=C/[C@H]1C(=O)C[C@H](O)[C@@H]1C/C=C\CCCC(=O)NC(CO)CO	-8.0	/	3.2	/	/	/
O=C(Cc1ccccc1)Nc1ccc(Nc2ccc(-n3cccn3)nn2)cc1	59.8*	-28.0	1.5	-0.2	17.2	20.8
COc1ccc(OC)c(CN2CCN(Cc3ccccc3C(F)(F)F)CC2)c1	71.3*	-1.4	-1.0	-0.2	8.5	-4.9
SMILES	MITF primary	TEAD-YAP inh	GPR151 activ	FBW7 act	MITF confirm	AlphaScreen intf2	others
Brc1cccc(OCCn2cnc3ccccc32)c1	68.1*	-2.6	0.1	0.0	4.0	15.7
O=[N+]([O-])c1ccccc1CN1CCN(C2CC3CCC2C3)CC1 (centres undefined)	66.8*	-1.5	-0.7	-0.1	10.6	10.7
Cn1nnc(-c2ccc(Nc3nccc(-c4ccc5nc(C6CC6)[nH]c(=O)c5c4)n3)cc2)n1	63.1*	3.8	2.1	1.0	39.3*	-21.9	AlphaScreen DR=>6.48
COCCCNC(=O)COc1ccc(Cl)c(C)c1	-8.1	-14.9	0.2	0.2	/	/
O=S(=O)(NCC(c1cccs1)S(=O)(=O)c1ccccc1)c1cccs1 (centres undefined)	-1.9	2.4	-0.5	0.0	/	/
COc1ccc(CN2CCN(Cc3ccc(C)cc3)CC2)cc1OC	67.4*	7.8	0.4	0.0	7.0	-7.2
COc1ccccc1-c1ccc(N2CCC(C(C)=O)(c3ccccc3)CC2)nn1	2.2	3.8	-0.3	-0.8	/	/
CCCS(=O)(=O)N1CCN(Cc2nc3ccccc3[nH]2)CC1	67.0*	-6.8	-1.1	-0.4	7.1	20.2
O=C(NCc1ccccc1)N1CCN2C(=O)[C@H]3CCCN3C(=O)[C@H]2C1	76.3*	11.2	-0.7	-0.2	68.5*	-10.7	AlphaScreen DR=>6.48
CC(C)(C)NS(=O)(=O)c1ccc(NC(=O)COc2ccc3ccccc3c2)cc1	-0.3	9.8	1.2	0.0	/	/
COc1cccc(-c2cc(CNC(=O)c3ccc4c(c3)OCO4)no2)c1	51.0*	3.3	1.1	0.2	9.4	-10.6
CCN1C(=O)C(O)(CC(=O)c2ccc(OC)c([N+](=O)[O-])c2)c2ccccc21 (centres undefined)	-15.2	6.4	-0.3	0.2	/	/
CC1CCCCN1C(=O)CN1CCN(c2ncccn2)CC1 (centres undefined)	54.5*	-9.1	-0.1	0.0	3.2	11.3
Cc1ccc(NC2CS(=O)(=O)CC2O)cc1 (centres undefined)	-5.1	-4.9	1.6	0.0	/	/
c1ccc(-c2ccc(OCCCn3cncn3)cc2)cc1	60.9*	-27.2	-0.3	-0.1	7.0	12.4
O=C(c1ccncc1)N1CCN(Cc2ccc3ccccc3c2)CC1	79.3*	4.9	0.6	0.0	-16.5	-4.7
Cc1cc(OCCCN2CCNCC2)cc(C(C)C)c1	38.2	-3.6	-1.0	-0.2	/	/
CCCc1nc(SCC(=O)NCc2ccco2)[nH]c(=O)c1CC	1.2	-11.1	-0.7	-0.1	/	/
OCCNC(=S)Nc1ccccc1	7.8	-7.8	-0.5	0.2	/	/
Cc1cccc(C)c1OCCCCN1CCNCC1	64.4*	6.8	1.0	0.3	5.4	1.8
Cc1ccc(C(=O)OC2CC(C)CCC2C(C)C)cc1[N+](=O)[O-] (centres undefined)	13.5	7.8	0.4	0.0	/	/
CC1CCCC(N2CCN(C(=O)c3cccc(Cl)c3)CC2)C1 (centres undefined)	50.9*	-3.8	1.0	0.0	-3.3	-1.7
COc1cc(CN2CCN(Cc3ccccc3C(F)(F)F)CC2)cc(OC)c1O	67.7*	-1.1	-1.4	0.1	1.6	23.3
